The antibiotic and cytotoxicity screens of Wong et al. (2023)
About 3,300 (8.5%) of roughly 39,000 compounds were called active. Many of the other results were omitted from the sample, so actives are more common in it than they were.

What follows are compounds tested on HepG2 (assay: cytotoxicity call (relative viability < 0.9)). Settings: 10 µM.
With `C[C@@H]1CN([C@H](C)CO)C(=O)c2cc(NC(=O)Nc3ccc(C(F)(F)F)cc3)ccc2O[C@H]1CN(C)Cc1ccc(C(=O)Nc2ccccc2N)cc1` the cytotoxicity call was “inactive”.
With `COc1ccc(S(=O)(=O)N(C)C[C@H]2OCCCC[C@@H](C)Oc3ccc(NC(=O)CCCCCC(=O)Nc4ccccc4N)cc3C(=O)N([C@H](C)CO)C[C@H]2C)cc1` the cytotoxicity call was “inactive”.
With `CNC(=O)C[C@@H]1CC[C@@H]2[C@H](COC[C@@H](O)CN2C(=O)c2ccccn2)O1` the cytotoxicity call was “inactive”.
With `C[C@@H]1CCCCO[C@@H](CN(C)C(=O)Nc2ccc(C(F)(F)F)cc2)[C@@H](C)CN([C@H](C)CO)C(=O)c2cc(NS(=O)(=O)c3ccccc3)ccc2O1` the cytotoxicity call was “active”.
In the case of `COc1ccc(CNC(=O)C[C@@H]2C[C@H]3c4cc(NC(=O)NC5CCCC5)ccc4O[C@H]3[C@H](CO)O2)cc1`, the cytotoxicity call is reported as “inactive”.
`C[C@H]1CN([C@@H](C)CO)C(=O)Cc2cc(NC(=O)Nc3ccc(C(F)(F)F)cc3)ccc2O[C@H]1CN(C)C(=O)Nc1ccc(F)cc1` was tested, and the cytotoxicity call was “active”.
With `Cc1ccc(S(=O)(=O)Nc2ccc3c(c2)C(=O)N([C@H](C)CO)C[C@@H](C)[C@H](CN(C)C(=O)C2CCCCC2)OCCCC[C@H](C)O3)cc1` the cytotoxicity call was “inactive”.
`C[C@@H]1CN([C@@H](C)CO)C(=O)c2cccc(NC(=O)Nc3cccc4ccccc34)c2O[C@H]1CN(C)S(=O)(=O)c1ccc(F)cc1` was tested, and the cytotoxicity call was “inactive”.
With `COc1ccc(CN(C)C[C@@H]2Oc3ccc(NC(=O)Nc4cccc5ccccc45)cc3CC(=O)N([C@@H](C)CO)C[C@@H]2C)cc1` the cytotoxicity call was “active”.
With `C[C@@H]1CCCCO[C@@H](CN(C)C)[C@H](C)CN([C@@H](C)CO)C(=O)c2cc(NC(=O)Nc3ccc(C(F)(F)F)cc3)ccc2O1` the cytotoxicity call was “inactive”.
In the case of `COc1ccc(NC(=O)N(C)C[C@H]2Oc3ccc(NC(=O)C4CC4)cc3CC(=O)N([C@H](C)CO)C[C@@H]2C)cc1`, the cytotoxicity call is reported as “inactive”.
In the case of `C[C@@H]1CCCCO[C@@H](CN(C)C(=O)CCC(F)(F)F)[C@@H](C)CN([C@H](C)CO)C(=O)c2cc(NC(=O)Cc3ccccc3)ccc2O1`, the cytotoxicity call is reported as “inactive”.
`CCOC(=O)C1=C(C)NC(c2ccccc2)=C(C(=O)OCc2ccc([N+](=O)[O-])cc2)[C@@H]1C#Cc1ccccc1` was tested, and the cytotoxicity call was “inactive”.
`CC(C)C(=O)O` was tested, and the cytotoxicity call was “inactive”.
With `O=C(/C=C/c1ccc(O)c(O)c1)O[C@@H]1C[C@](O)(C(=O)O)C[C@@H](OC(=O)/C=C/c2ccc(O)c(O)c2)[C@H]1O` the cytotoxicity call was “inactive”.
`Cc1noc(C)c1S(=O)(=O)Nc1ccc2c(c1)C(=O)N([C@H](C)CO)C[C@@H](C)[C@H](CN(C)Cc1ccc(C(F)(F)F)cc1)OCCCC[C@H](C)O2` was tested, and the cytotoxicity call was “active”.
For `C[C@H]1CCCCO[C@H](CN(C)C(=O)Nc2ccc(C(F)(F)F)cc2)[C@@H](C)CN([C@@H](C)CO)C(=O)c2cc(NC(=O)CCC(F)(F)F)ccc2O1`, the cytotoxicity call was “active”.
With `COC(=O)[C@H]1CCCNC1=O` the cytotoxicity call was “inactive”.
In the case of `COc1ccc(C(=O)Nc2ccc3c(c2)C(=O)N(C)[C@@H]2CC[C@H](CC(=O)NCC4CC4)O[C@H]2CO3)cc1`, the cytotoxicity call is reported as “active”.
With `C[C@@H]1CN([C@@H](C)CO)C(=O)c2cc(NC(=O)Nc3ccccc3)ccc2O[C@@H](C)C/C=C/CO[C@H]1CN(C)S(=O)(=O)c1ccc(F)cc1` the cytotoxicity call was “active”.
With `CCOC(=O)CSc1nnc2c3sc4nc(N5CCOCC5)c5c(c4c3ncn12)CC(C)(C)OC5` the cytotoxicity call was “active”.
`O=C(C1CC1)N1CCN(c2ncccn2)CC1` was tested, and the cytotoxicity call was “inactive”.
With `C=CCOC(=O)[C@H]1[C@@H]2C(=O)O[C@@H](c3ccccc3)[C@@H](c3ccccc3)N2[C@@H](c2ccc(OCCOC(=O)[C@H]3C[C@H]4C(=O)N[C@@H](Cc5ccccc5)C(=O)N4[C@H]3c3ccc(O)cc3)cc2)[C@]12C(=O)Nc1ccccc12` the cytotoxicity call was “inactive”.
For `C[C@H](CO)N1C[C@H](C)[C@@H](CN(C)C(=O)Nc2ccc(N3CCN(C)CC3)cc2)OCc2cnnn2CCCC1=O`, the cytotoxicity call was “inactive”.
With `C[C@@H]1CCCCO[C@@H](CN(C)Cc2ccc3c(c2)OCO3)[C@H](C)CN([C@H](C)CO)C(=O)c2cc(NC(=O)C3CCCCC3)ccc2O1` the cytotoxicity call was “inactive”.
In the case of `O=C(NC1CCCCCCC1)c1ccccc1-c1ccccc1`, the cytotoxicity call is reported as “inactive”.
With `O=C1N[C@@H]2[C@@H]1[C@H]1C=C[C@H]2C1` the cytotoxicity call was “inactive”.
`C[C@H](CO)N1C[C@H](C)[C@H](CN(C)C(=O)CN(C)C)Oc2cc(C#Cc3ccc(F)cc3)ccc2S1(=O)=O` was tested, and the cytotoxicity call was “inactive”.
With `CCC(=O)OC1C2CC3=C4CC(=O)OC(c5ccoc5)C4(C)CCC3C(C)(C2=O)C(CC(=O)OC)C1(C)C` (configuration not stated) the cytotoxicity call was “inactive”.
In the case of `O=C(C[C@H]1CC[C@H]2[C@@H](COC[C@@H](O)CN2C(=O)Nc2ccc(Cl)cc2)O1)NCCc1ccncc1`, the cytotoxicity call is reported as “active”.
For `Cn1sc(=O)n(Cc2ccccc2)c1=O`, the cytotoxicity call was “inactive”.
`CC(C)NC(=O)N(C)C[C@@H]1OCCCC[C@@H](C)Oc2ccc(NC(=O)C3CCCCC3)cc2C(=O)N([C@H](C)CO)C[C@@H]1C` was tested, and the cytotoxicity call was “inactive”.
In the case of `C[C@@H]1CN([C@H](C)CO)C(=O)Cc2cc(NC(=O)Nc3cccc4ccccc34)ccc2O[C@@H]1CN(C)Cc1ccc(C(=O)O)cc1`, the cytotoxicity call is reported as “inactive”.
`CC(C)NC(=O)N(C)C[C@H]1Oc2ccc(NC(=O)Nc3ccc4c(c3)OCO4)cc2CC(=O)N([C@H](C)CO)C[C@H]1C` was tested, and the cytotoxicity call was “inactive”.
`C[C@@H]1CCCCO[C@@H](CN(C)Cc2ccc(Cl)c(Cl)c2)[C@H](C)CN([C@@H](C)CO)C(=O)c2cc(NC(=O)Nc3cccc4ccccc34)ccc2O1` was tested, and the cytotoxicity call was “inactive”.
`CC(=O)N1[C@@H](CO)[C@H](c2ccccc2)[C@@H]1CNC(=O)CN1CCOCC1` was tested, and the cytotoxicity call was “inactive”.
In the case of `CCCCOc1ccc(C(=O)CCN2CCCCC2)cc1.Cl`, the cytotoxicity call is reported as “active”.
In the case of `C[C@@H]1CCCCO[C@H](CN(C)C(=O)Nc2ccc3c(c2)OCO3)[C@H](C)CN([C@H](C)CO)C(=O)c2cc(NC(=O)NC3CCCCC3)ccc2O1`, the cytotoxicity call is reported as “active”.
`C[C@@H]1CCCCO[C@H](CN(C)C(=O)Nc2cccc3ccccc23)[C@H](C)CN([C@@H](C)CO)C(=O)c2cc(NC(=O)CCC(F)(F)F)ccc2O1` was tested, and the cytotoxicity call was “inactive”.
For `C[C@@H]1ON(c2ccc(I)cc2)[C@H](c2ccc(OC(=O)OC(C)(C)C)cc2)[C@H]1C(=O)N1C(=O)OC[C@H]1Cc1ccccc1`, the cytotoxicity call was “inactive”.
For `C[C@@H]1CN([C@H](C)CO)C(=O)c2cc(NS(=O)(=O)c3ccc(Cl)cc3)ccc2O[C@@H](C)CCCCO[C@@H]1CN(C)C(=O)Cc1ccccc1`, the cytotoxicity call was “active”.
`COc1ccc(S(=O)(=O)Nc2ccc3c(c2)C(=O)N([C@@H](C)CO)C[C@@H](C)[C@@H](CN(C)Cc2ccc(-c4ccccc4)cc2)O3)cc1` was tested, and the cytotoxicity call was “active”.
